# Measurements reported in PubChem BioAssay (NCATS).
# Records with an inconclusive call do not appear. A number with no mark means an inactive call. Active and inactive are the calls of the source. The call rests on the fitted dose curve; in most records, active means well fitted inhibition curve with a large enough effect; inconclusive means small, poorly fitted or top-dose-only effect; inactive means flat fitted curve, though single readings scatter.
# Test system: CP203
# Test: qHTS profiling for inhibitors of Plasmodium falciparum proliferation (AID 504749); further: nearly all actives have a fitted effect of over 60% in size;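 on activity, negative = inhibition: 0% = DMSO vehicle and full inhibition = artemisinin control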
# Conditions: P. falciparum in erythrocytes, SYBR Green DNA, 72 h; series mostly up to 28.7 µM; activity, negative = inhibition: at the top concentration
# Description: NIH National Institute of Allergy and Infectious Diseases [NIAID] NIH Chemical Genomics Center [NCGC] MLPCN Grant: None Assay Provider: Xinzhuan Su, NIAID NCGC Assay Overview: Plasmodium falciparum is a virulent malarial parasite that kills 1-2 million people worldwide each year. Transmitted by mosquitoes, the sporozoite form of the parasite enters the blood stream to infect hepatocytes, where they become merozoites that infect red blood cells (erythrocytes). Within erythrocytes, merozoites begin a […] cycle of growth and division, after which the parasite is released to infect new red blood cells. Gametocytes, which form within erythrocytes as well, circulate in the bloodstream and are ingested by the mosquito, thereby completing the life cycle. To profile malarial isolates for differential chemical responses and to identify inhibitors of malarial growth, an assay that measures P. falciparum growth and replication within erythrocytes was employed. This assay uses a DNA binding fluorescent dye (SYBR Green) to detect parasite DNA following cell lysis. Because mature erythrocytes lack DNA, only Plasmodium-derived DNA is detected.
# NCGC Assay Protocol Summary: The SYBR Green viability assay was adapted from a method described previously (Plouffe et al., 2008). For screening 3 ul culture medium was dispensed into 1536 well black clear bottom plates (Aurora Biotechnologies) using a Multidrop Combi (Thermo Fisher Scientific Inc.), 23 nL compounds in DMSO were added by a pin tool (Kalypsys), and 5 ul of erythrocytes infected with P. falciparum (0.3% parasitemia, 2.5% hematocrit final concentration) were added. The plates were incubated at 37 C in a humidified incubator in 5% CO2 for 72 h, and 2 ul lysis buffer (20 mM Tris HCl, 10 mM EDTA, 0.16% saponin, 1.6% triton X, 10X SYBR Green I supplied as 10,000X […] by Invitrogen) was added to each well. The plates were mixed for 25 sec with gentle shaking and incubated overnight at room temperature in the dark. The following morning, fluorescence intensity at 485(14) nm excitation and 535(25) nm emission wavelengths was measured on an EnVision (Perkin Elmer) plate reader. Plate reads were normalized relative to the control inhibitor (0.29 uM artemisinin) and vehicle (DMSO) wells present on each plate and then corrected by an algorithm using vehicle-only control plates at the beginning and end of the compound plate stack.
# Potency means the concentration at half of the fitted maximal effect.
Structure (SMILES),Potency,"activity, negative = inhibition"
NC(=S)N=Nc1ccc(NN=C(N)N)cc1,12 µM (active),
O=P(O)(O)OC[C@H]1O[C@](O)(COP(=O)(O)O)[C@@H](O)[C@@H]1O,,8.81%
C=CCOc1ccc(CC(=O)O)cc1Cl,,-3.3%
CN1C(C(=O)Nc2ccccn2)C(=O)c2sc(Cl)cc2S1(=O)=O (stereo not given),,-16.6%
CC(C)O,,6.82%
COC(=O)CC[C@H](N)C(=O)O,,-0.666%
CC(=O)Oc1cc(C(F)(F)F)ccc1C(=O)O,,5.71% [at 12.8 µM]
C[C@H](N)C(=O)N[C@@H](C)P(=O)(O)O,,-1.39%
CC(=O)NCCCS(=O)(=O)O,,-0.843%
C[C@@](Cc1ccc(O)c(O)c1)(NN)C(=O)O,,-1.94%
CCCCCCCCCCCCCC(=O)OCC(COP(=O)([O-])OCC[N+](C)(C)C)OC(=O)CCCCCCCCCCCCC (stereo not given),,0.67%
C[C@H](CCCC(C)(C)O)[C@H]1CC[C@H]2[C@@H]3CC=C4C[C@@H](O)CC[C@]4(C)[C@H]3CC[C@]12C,,5.64%
CN1C(=O)OC(C)(C)C1=O,,0.431% [at 12.8 µM]
CC1=CCC2CC1C2(C)C (stereo not given),,0.15%
O=C(O)/C=C/c1ccccc1,,7.16%
FC(F)(F)C(F)(F)C(F)(F)C(F)(F)C(F)(F)F,,1.91%
CCCCCCCCCCCCOCCCN,,4.72%
FCOC(C(F)(F)F)C(F)(F)F,,2.86%
O=S(=O)(O)CC(S)CS (stereo not given),,-0.521%
CC1CC(O)CC(C)(C)C1 (stereo not given),,-1.1%

Structure (SMILES),Potency,"activity, negative = inhibition"
NC(=O)Oc1ccc(Cc2ccccc2)cc1,,1.11%
NC(=S)NS(=O)(=O)c1ccc(N)cc1,,3.38%
CCCCC(CC)CCC(CC(C)C)OS(=O)(=O)O (stereo not given),,1.09%
C=CC[C@@H]1/C=C(\C)C[C@H](C)C[C@H](OC)[C@H]2O[C@@](O)(C(=O)C(=O)N3CCCC[C@H]3C(=O)O[C@H](/C(C)=C/[C@@H]3CC[C@@H](O)[C@H](OC)C3)[C@H](C)[C@@H](O)CC1=O)[C@H](C)C[C@@H]2OC,4.78 µM (active),
O=P(O)(O)CP(=O)(O)O,,2.2%
Cc1ccc(C(C)(C)c2ccc(C)cc2)cc1,,5.49%
NC(N)=NCC1COc2ccccc2O1 (stereo not given),,-10.4%
C[Se]CC[C@H](N)C(=O)O,,-1.23%
C[C@H]1O[C@@H](O[C@H]2[C@@H](O)C[C@H](O[C@H]3[C@@H](O)C[C@H](O[C@H]4CC[C@@]5(C)[C@H](CC[C@@H]6[C@@H]5C[C@@H](O)[C@]5(C)[C@@H](C7=CC(=O)OC7)CC[C@]65O)C4)O[C@@H]3C)O[C@@H]2C)C[C@H](O)[C@@H]1O,,-10.2%
CNC(=O)C[C@@H](N)C(=O)N[C@@H](C(=O)N[C@@H]1C(=O)N2[C@@H]1SC(C)(C)[C@@H]2C(=O)O)c1ccc(O)cc1,,6.42%
CN(C)C=Nc1c(I)cc(I)c(CCC(=O)O)c1I,,-1.5%
NCC[C@H](O)C(=O)N[C@@H]1C[C@H](N)[C@@H](O[C@H]2O[C@H](CN)CC[C@H]2N)[C@H](O)[C@H]1O[C@H]1O[C@H](CO)[C@@H](O)[C@H](N)[C@H]1O,,-3.11%
CC(C)c1ncc([N+](=O)[O-])n1C,,-0.763%
CCCCCCCCCCCCCCCCCC[N+](C)(C)CCC[Si](OC)(OC)OC,,-4.45%
NCC[C@H](O)C(=O)N[C@@H]1C[C@H](N)[C@@H](O[C@H]2O[C@H](CN)[C@@H](O)[C@H](O)[C@H]2O)[C@H](O)[C@H]1O[C@H]1O[C@H](CO)[C@@H](O)[C@H](N)[C@H]1O,,1.04%
O=P(O)(O)O,,-0.449%
CCC(C(=O)NC(N)=O)c1ccccc1 (stereo not given),,-0.0692%
OC/C=C/c1ccccc1,,-0.162%
O=C(O)Cc1cc(I)c(Oc2ccc(O)c(I)c2)c(I)c1,,2.09% [at 12.8 µM]
CCCCC,,-6.44%
